The values below come from PubChem BioAssay (NCATS).

Values without a mark were called inactive. Results filed as inconclusive are left out. Activity calls are given as the source filed them. Unless noted, calls follow the shape of the dose curve; as a rule, active = well fitted curve in the direction sought with a large enough effect; inconclusive = small, poorly fitted or top-dose-only effect, or another doubt; inactive = no such curve, though single readings can be large; an effect the other way counts as inactive or inconclusive.

Experiment [1] concerns the target Cytochrome P450 1A2 (Homo sapiens) (UniProt P05177). The experiment in a line: p450-cyp1a2 (AID 410; calls by dose curve; also: potency is read from the fitted curve at half-maximal effect;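 as to activity change, negative = inhibition: -100% = full effect of reference inhibitor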). A digest of the protocol:
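Luminescent demethylation readout: Luciferin-ME (100uM, equal to Km) turned over by 20nM CYP1A2 for 60 min at room temperature after NADPH regeneration addition, following 10 min compound preincubation. Normalization used 57 uM furafylline as full inhibition.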

Experiment [2] in a line: NFAT Signaling Pathway (AID 444; active = well fitted curve in either direction with a large enough effect, not every such curve was filed as active;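 also: carbachol stimulus at about its EC50 of 1 µM final; % is scaled to controls: 0 for no effect and ±100 for the full control effect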). The following applies: Jurkat NFAT-bla M1, carbachol, beta-lactamase ratio, 5 h; at 17.2 µM (top of the series) unless noted. A digest of the protocol:
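Jurkat cells with NFAT-driven β-lactamase reporter and co-expressed M1 receptor, stimulated with carbachol (final 1 uM, ~EC50), compound titration, 5 h at 37 °C. CCF4 loaded 1 h at RT; 460/530 nm ratio gave %activity and AC50.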

Experiment [3] can be described thus: Stat Signaling Pathway (AID 446; active = well fitted curve in either direction with a large enough effect, not every such curve was filed as active;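 also: ME-180 cervical cancer cells given 40 pM IL-6 alongside compound; SIE-controlled beta-lactamase reporter measured as 460/530 nm FRET emission ratio; % is scaled to controls: 0 for no effect and ±100 for the full control effect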). Conditions: ME-180 SIE beta-lactamase reporter, IL-6 stimulated, 5 h; at 17.2 µM (top of the series) unless noted. The method, boiled down:
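Compound effects on IL-6-induced STAT reporter activity were measured in ME-180 cells. After overnight culture, cells were co-treated with 40 pM IL-6 for 5 hrs before beta-lactamase substrate loading at room temperature.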

Experiment [4] deals with Glucocorticoid receptor (Homo sapiens) (UniProt P04150). Nature of the experiment: GR-GFP Redistribution (AID 450;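 active = compounds whose dose series gives a full or clear partial fitted curve of increased nuclear translocation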; also: potency is read from the fitted curve at half-maximal effect).
Experiment [5] has the same target. Nature of the experiment: GR-EFC Redistribution (AID 451; calls by dose curve; also: potency is read from the fitted curve at half-maximal effect). Conditions: CHO-K1 GR-EFC translocation, beta-gal luminescence, 2 h. The method, boiled down:
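CHO-K1 cells expressing nuclear EA and GR-ED fragments of b-gal; compounds titrated up to 46 uM final, 2 h at 37 C. GR nuclear translocation read as complemented b-gal luminescence after 1 h RT detection.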

In experiment [6] the target is Mitogen-activated protein kinase 10 (Mus musculus) (UniProt Q61831). The experiment in a line: JNK3 AlphaScreen Assay (AID 530; active = well fitted curve in either direction with a large enough effect, not every such curve was filed as active;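 also: kinase came from lysate of stimulated human HepG2 cells; signal reports phosphorylation of biotinylated GST-cJun 1-79 at Ser73 with 10 µM ATP; % is scaled to controls: 0 for no effect and ±100 for the full control effect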). A digest of the protocol:
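Activity was read by AlphaScreen after JNK3-containing HepG2 lysate (cytokine pre-activated) phosphorylated biotinylated GST-cJun with 10 uM ATP at room temperature. Phospho-Ser73 cJun antibody with Protein-A acceptor beads provided detection.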
On the technique in general: In Alpha technology, singlet oxygen from a donor bead excites a nearby acceptor bead.

The target of experiment [7] is Cytochrome P450 3A4 (Homo sapiens) (UniProt P08684). The experiment in a line: qHTS Assay for Inhibitors and Substrates of Cytochrome P450 3A4 (AID 884). Also: potency is read from the fitted curve at half-maximal effect; nearly all actives have a fitted effect of over 50% in size. A digest of the protocol: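 Luminescent readout of luciferin produced by CYP3A4 (20 nM) dealkylation of Luciferin-PPXE, 25 uM (its KM). NADPH-driven reaction ran 60 min at RT after 10 min compound preincubation; data scaled to 57 uM ketoconazole as 100% inhibition.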

Experiment [8] shares this target. The experiment in a line: qHTS Assay for Activators of Cytochrome P450 3A4 (AID 885). Also: nearly all actives have a fitted effect of over 65% in size. A digest of the protocol: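 CYP3A4 activity: Luciferin-PPXE O-dealkylation, 25uM substrate, 200mM KPO4, RT throughout. Read-out is luciferase luminescence; higher values reflect activation.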
Experiment [9] deals with Cytochrome P450 2C19 (Homo sapiens) (UniProt P33261). Nature of the experiment: qHTS Assay for Inhibitors and Substrates of Cytochrome P450 2C19 (AID 899). Also: potency is read from the fitted curve at half-maximal effect; nearly all actives have a fitted effect of over 60% in size. A digest of the protocol: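 Luminescent read-out of luciferin formed from Luciferin-H EGE (10uM, equal to KM). Enzyme 5nM in 50mM KPO4; compound added, 10 min at 37C, then NADPH regenerating system for 60 min at 37C. Full inhibition defined by 57uM ketoconazole.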
(qHTS replaces the single test concentration by a dilution series.)

The nature of experiment [10]: Confirmation and Secondary Assay for Modulators of Hemoglobin Beta Chain Splicing at IVS2 705 locus (AID 930).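 Also: HeLa cells stably expressing the EGFP-705 splicing reporter; GFP fluorescence per well restored by corrected splicing of the IVS2-705 intron in EGFP; % of control where 0% means no effect.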 A digest of the protocol:
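Stable HeLa line with EGFP disrupted by mutant beta-globin intron 2 (705). Overnight attachment, then 2 days of compound at 37C, 5% CO2. Signal: peak GFP intensity summed over objects 5-250 µm.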

Experiment [11] can be described thus: AP1 Signaling Pathway (AID 357; active = well fitted curve in either direction with a large enough effect, not every such curve was filed as active;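 also: ME-180 reporter cells stimulated with EGF at its EC50 level; % is scaled to controls: 0 for no effect and ±100 for the full control effect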). The following applies: ME-180 (cervical carcinoma) AP-1-bla reporter, EGF-induced, beta-lactamase ratio, 5 h; at 17.2 µM (top of the series) unless noted. A digest of the protocol:
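Titration-series screen for positive or negative modulators of EC50 EGF-induced signaling in ME-180 cells carrying an AP-1-driven beta-lactamase reporter. After 5 hours at 37 degrees Celsius, CCF4 460nm/530nm emission ratio gave %Activity; AC50 values derived.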

Experiment [12] has as its target 3',5'-cyclic-AMP phosphodiesterase 4B (Homo sapiens) (UniProt Q07343). Nature of the experiment: qHTS Assay for Inhibitors of PDE-IV (AID 607; active = well fitted activation curve with a large enough effect in the main read-out, with a control signal flat, not every such curve was filed as active; also: % of control where 0% means no effect). A digest of the protocol: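 ACTOne HEK293 cells carry a modified cAMP-gated CNG channel and express endogenous PDE4; plated 1000 cells/well, compounds up to 22.9 uM final. Membrane-potential dye fluorescence (ex 535/em 590) was read; parental cells received 10 uM forskolin + 100 uM RO 20-1724.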

Experiment [13] addresses Guanine nucleotide-binding protein G(i) subunit alpha-1 (Homo sapiens) (UniProt P63096). Nature of the experiment: qHTS Assay for Inhibitors of RGS12 GoLoco Motif Activity (Green Fluorophore) (AID 879).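 Also: 0% = labeled peptide with Gαi1 and full inhibition = labeled peptide alone without protein; negative values mean loss of peptide binding seen as reduced polarization.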 A digest of the protocol: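 A drop in FITC polarization marked displacement of the FITC-tagged RGS12 GoLoco peptide (10 nM) from Gαi1 (50 nM). Compounds were incubated 10 min at room temperature in Tris pH 7.5 buffer containing 150 mM NaCl, 0.1 mM GDP and 0.05% NP40; unlabeled peptide titration served as control.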

Experiment [14] concerns the target Cytochrome P450 2C9 (Homo sapiens) (UniProt P11712). Nature of the experiment: qHTS Assay for Inhibitors and Substrates of Cytochrome P450 2C9 (AID 883). Also: % is scaled to controls: 0 for no effect and ±100 for the full control effect; nearly all actives have a fitted effect of over 60% in size. A digest of the protocol:
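10nM CYP2C9 + 100uM Luciferin-H (=KM), 25mM KPO4; cpd 10 min 37C; NADPH regen, 60 min 37C; stop/detect with P450 Glo-Buffer 20 min; luminescence. Norm. to 57uM sulphaphenazole as full inhibition.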

Experiment [15] can be described thus: qHTS Assay for Identification of Small Molecule Agonists for Thrombopoietin (TPO) Signaling Pathway (AID 917). Also: % is scaled to controls: 0 for no effect and ±100 for the full control effect. The method, boiled down: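 Luciferase reporter (Glycoprotein IIb promoter) in IL-3-deprived Ba/F3 cells carrying human TPO receptor; compounds co-added with 26 pM TPO, incubated 24 h, 37 C. Steadylite luminescence measured after 10 min.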
For experiment [16], the target named is Pyruvate kinase (Leishmania mexicana) (UniProt Q27686). The experiment in a line: qHTS Validation Assay for Inhibitors of Leishmania Mexicana Pyruvate Kinase (AID 945).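 Also: 0% = DMSO only neutral control wells.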 The method, boiled down:
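Mutant LmPYK (E451W), 0.2 nM, plus 0.5 mM PEP and 0.1 mM ADP in 50 mM imidazole pH 7.2 containing 0.01% Tween 20 and 0.05% BSA. Incubated 1 h at room temperature; luminescence via PKLight, normalized to DMSO.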

For experiment [17], the target named is Pyruvate kinase PKM (Homo sapiens) (UniProt P14618). Nature of the experiment: qHTS Assay for Activators of Human Muscle Pyruvate Kinase (AID 954; active = well fitted curve in the direction sought with a large enough effect, not every such curve was filed as active;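 also: 0% = uninhibited enzyme and -100% = no enzyme or full thiadiazolimine inhibition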). The method, boiled down:
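A coupled luminescent readout tracked ATP made from ADP by purified PKM2. Final conditions included 0.1 nM enzyme, PEP and ADP at 0.5 and 0.1 mM, pH 7.2 imidazole buffer with BSA, and a one-hour room-temperature reaction.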

In experiment [18] the target is Alpha-galactosidase A (Homo sapiens) (UniProt P06280). Nature of the experiment: Counterscreen for Glucocerebrosidase Inhibitors: qHTS Assay for Human alpha-Galactosidase at pH 4.5 (AID 992). Also: 0% is about no effect. A digest of the protocol:
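Citrate buffer pH 4.5, Tween-20 0.005%. Enzyme 2 nM, substrate 80 uM, 20 min RT. Stop pH 10. Fluorescence Ex 365/Em 440. AC50 by Hill fit.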

Experiment [19] has as its target alpha-glucosidase (Oryza sativa, rice) (UniProt Q653V4). The experiment in a line: Counterscreen for Glucocerebrosidase Inhibitors: qHTS Assay for Rice alpha-Glucosidase at pH 5.0 (AID 997).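 Also: 0% = full activity with enzyme and -100% = basal without enzyme.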 The method, boiled down:
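Endpoint fluorogenic assay at pH 5.0: compounds (0.7 nM to 77 uM) titrated against 4 nM rice enzyme and 400 uM 4-MU-alpha-glucoside for 20 min at room temperature; NaOH/glycine stop, read ex 365/em 440 nm, Hill-fitted AC50.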
Background: Counterscreens check selectivity or assay interference.

3',5'-cyclic-AMP phosphodiesterase 4B (Homo sapiens), sequence (Q07343 whole entry, looked up): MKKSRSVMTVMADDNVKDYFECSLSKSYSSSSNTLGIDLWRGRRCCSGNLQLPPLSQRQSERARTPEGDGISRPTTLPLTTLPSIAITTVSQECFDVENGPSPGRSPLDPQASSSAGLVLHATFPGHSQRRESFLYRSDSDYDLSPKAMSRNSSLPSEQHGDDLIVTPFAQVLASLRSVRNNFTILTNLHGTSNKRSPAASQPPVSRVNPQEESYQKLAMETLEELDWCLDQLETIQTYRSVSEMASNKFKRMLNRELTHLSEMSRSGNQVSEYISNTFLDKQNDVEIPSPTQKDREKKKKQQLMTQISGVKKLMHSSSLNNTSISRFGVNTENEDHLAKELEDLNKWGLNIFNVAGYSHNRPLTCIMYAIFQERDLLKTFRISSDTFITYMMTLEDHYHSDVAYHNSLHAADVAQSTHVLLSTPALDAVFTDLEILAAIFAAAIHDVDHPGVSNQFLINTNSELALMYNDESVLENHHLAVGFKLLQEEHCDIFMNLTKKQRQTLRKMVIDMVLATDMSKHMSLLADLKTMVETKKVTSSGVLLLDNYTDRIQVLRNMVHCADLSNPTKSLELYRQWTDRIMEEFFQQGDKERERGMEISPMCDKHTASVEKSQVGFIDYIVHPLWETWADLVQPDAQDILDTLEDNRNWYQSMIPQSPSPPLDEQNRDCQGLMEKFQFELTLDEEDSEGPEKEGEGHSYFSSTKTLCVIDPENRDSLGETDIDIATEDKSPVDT
Cytochrome P450 1A2 (Homo sapiens), sequence (P05177 whole entry, looked up): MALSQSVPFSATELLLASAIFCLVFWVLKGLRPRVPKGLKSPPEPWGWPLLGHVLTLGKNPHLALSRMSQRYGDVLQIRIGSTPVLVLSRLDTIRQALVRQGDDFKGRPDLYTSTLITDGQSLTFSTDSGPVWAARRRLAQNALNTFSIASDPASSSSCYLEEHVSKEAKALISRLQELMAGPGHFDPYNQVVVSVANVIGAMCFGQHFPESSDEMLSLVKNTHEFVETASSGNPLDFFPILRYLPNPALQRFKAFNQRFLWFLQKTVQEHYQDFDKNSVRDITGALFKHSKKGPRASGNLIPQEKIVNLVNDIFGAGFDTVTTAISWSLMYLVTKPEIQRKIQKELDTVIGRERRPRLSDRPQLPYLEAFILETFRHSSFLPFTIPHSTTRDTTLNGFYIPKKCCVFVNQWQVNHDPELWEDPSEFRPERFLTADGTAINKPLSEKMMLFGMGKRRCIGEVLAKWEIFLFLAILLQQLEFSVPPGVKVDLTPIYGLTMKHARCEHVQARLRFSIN
Glucocorticoid receptor (Homo sapiens), sequence (P04150 whole entry, looked up): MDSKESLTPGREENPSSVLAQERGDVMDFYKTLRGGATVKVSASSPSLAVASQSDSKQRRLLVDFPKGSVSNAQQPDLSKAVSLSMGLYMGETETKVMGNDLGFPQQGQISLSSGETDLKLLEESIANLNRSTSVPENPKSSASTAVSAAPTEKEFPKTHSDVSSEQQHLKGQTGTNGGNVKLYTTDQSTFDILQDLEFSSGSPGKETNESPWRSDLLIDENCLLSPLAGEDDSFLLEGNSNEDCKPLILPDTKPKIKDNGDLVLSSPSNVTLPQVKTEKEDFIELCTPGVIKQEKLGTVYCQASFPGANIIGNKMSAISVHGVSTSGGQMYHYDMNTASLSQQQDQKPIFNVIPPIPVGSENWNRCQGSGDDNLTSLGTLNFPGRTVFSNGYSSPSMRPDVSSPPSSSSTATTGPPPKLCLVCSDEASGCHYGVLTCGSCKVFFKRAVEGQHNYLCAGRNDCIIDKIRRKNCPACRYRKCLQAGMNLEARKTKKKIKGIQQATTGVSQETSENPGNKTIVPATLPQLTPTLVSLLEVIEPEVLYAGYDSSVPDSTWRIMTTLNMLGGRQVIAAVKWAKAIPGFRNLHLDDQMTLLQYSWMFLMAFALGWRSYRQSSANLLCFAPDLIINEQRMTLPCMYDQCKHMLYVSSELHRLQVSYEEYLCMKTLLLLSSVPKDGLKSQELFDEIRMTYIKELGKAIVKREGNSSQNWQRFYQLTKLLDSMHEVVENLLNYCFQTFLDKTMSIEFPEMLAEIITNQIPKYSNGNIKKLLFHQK
Cytochrome P450 3A4 (Homo sapiens), sequence (P08684 whole entry, looked up): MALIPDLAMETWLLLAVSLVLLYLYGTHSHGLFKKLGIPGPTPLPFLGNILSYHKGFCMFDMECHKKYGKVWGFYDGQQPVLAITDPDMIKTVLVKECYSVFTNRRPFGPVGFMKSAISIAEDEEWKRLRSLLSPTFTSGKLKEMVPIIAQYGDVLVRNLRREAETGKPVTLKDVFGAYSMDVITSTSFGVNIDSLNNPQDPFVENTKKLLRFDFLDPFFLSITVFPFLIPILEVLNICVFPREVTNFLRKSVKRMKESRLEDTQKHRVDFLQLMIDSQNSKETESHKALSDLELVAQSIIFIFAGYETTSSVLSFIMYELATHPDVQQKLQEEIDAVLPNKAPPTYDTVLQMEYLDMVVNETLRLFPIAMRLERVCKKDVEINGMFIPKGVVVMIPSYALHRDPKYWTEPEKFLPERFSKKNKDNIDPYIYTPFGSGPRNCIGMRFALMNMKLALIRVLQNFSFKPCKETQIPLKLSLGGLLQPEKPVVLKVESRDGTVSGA
Cytochrome P450 2C19 (Homo sapiens), sequence (P33261 whole entry, looked up): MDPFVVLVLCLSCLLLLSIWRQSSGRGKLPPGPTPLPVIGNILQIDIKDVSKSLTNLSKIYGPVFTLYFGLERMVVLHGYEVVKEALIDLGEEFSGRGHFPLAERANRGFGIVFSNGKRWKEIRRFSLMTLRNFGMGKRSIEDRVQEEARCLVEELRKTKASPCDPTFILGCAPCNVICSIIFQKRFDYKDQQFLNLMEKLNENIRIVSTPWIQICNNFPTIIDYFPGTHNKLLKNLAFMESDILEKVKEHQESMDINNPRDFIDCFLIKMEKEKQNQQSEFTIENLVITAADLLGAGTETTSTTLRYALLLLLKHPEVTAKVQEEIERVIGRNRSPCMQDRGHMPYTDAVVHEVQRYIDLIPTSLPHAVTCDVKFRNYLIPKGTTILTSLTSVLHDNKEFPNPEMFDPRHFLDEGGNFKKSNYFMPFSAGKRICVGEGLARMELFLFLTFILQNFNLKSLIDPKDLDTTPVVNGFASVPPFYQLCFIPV
Guanine nucleotide-binding protein G(i) subunit alpha-1 (Homo sapiens), sequence (P63096 whole entry, looked up): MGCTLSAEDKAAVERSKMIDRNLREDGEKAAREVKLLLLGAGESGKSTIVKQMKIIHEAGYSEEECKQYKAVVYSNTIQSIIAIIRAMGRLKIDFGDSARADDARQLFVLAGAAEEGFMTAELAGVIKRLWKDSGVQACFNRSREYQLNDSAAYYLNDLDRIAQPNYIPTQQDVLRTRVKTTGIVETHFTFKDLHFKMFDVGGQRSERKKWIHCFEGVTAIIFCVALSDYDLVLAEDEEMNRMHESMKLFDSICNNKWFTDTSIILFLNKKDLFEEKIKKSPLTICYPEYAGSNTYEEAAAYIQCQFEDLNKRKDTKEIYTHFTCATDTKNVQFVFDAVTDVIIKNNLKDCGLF
Alpha-galactosidase A (Homo sapiens), sequence (P06280 whole entry, looked up): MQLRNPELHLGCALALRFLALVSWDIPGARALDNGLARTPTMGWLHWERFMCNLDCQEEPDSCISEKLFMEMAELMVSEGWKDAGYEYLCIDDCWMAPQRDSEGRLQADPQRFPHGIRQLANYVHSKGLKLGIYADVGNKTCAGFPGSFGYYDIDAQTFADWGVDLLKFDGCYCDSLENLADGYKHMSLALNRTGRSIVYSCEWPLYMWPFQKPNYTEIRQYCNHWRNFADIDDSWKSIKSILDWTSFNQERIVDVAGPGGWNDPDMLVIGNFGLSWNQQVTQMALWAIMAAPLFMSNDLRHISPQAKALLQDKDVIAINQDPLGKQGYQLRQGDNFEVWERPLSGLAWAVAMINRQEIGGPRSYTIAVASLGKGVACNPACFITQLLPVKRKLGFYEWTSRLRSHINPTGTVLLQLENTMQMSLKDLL
Pyruvate kinase (Leishmania mexicana), sequence (Q27686 2-499 E452W): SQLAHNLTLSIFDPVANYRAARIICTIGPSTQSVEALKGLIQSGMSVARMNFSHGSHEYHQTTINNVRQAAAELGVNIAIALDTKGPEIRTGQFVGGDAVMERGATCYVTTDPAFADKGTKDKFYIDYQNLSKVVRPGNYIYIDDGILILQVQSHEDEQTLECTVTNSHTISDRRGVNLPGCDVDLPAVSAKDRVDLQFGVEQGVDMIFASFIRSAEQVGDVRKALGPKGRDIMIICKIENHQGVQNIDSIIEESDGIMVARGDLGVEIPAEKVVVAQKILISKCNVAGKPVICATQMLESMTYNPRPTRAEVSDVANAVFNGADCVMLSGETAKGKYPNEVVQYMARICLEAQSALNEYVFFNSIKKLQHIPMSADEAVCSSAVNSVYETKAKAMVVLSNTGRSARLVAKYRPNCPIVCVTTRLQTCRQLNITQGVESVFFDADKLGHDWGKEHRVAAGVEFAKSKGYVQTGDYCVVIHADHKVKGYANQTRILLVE
Pyruvate kinase PKM (Homo sapiens), sequence (P14618 whole entry, looked up): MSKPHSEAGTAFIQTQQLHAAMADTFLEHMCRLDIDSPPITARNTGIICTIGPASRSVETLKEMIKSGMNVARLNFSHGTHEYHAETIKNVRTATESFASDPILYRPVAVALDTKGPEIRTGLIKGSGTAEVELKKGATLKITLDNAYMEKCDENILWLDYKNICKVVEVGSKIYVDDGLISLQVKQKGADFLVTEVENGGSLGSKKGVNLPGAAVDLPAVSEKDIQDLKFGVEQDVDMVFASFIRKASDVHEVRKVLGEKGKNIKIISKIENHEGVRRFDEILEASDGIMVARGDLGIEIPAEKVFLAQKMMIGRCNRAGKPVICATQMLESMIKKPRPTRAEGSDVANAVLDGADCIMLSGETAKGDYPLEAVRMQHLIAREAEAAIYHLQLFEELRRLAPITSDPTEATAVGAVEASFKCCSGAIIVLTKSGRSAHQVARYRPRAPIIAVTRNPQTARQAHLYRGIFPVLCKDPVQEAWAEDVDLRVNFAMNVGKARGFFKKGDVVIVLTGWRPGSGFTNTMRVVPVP

As to `FC(F)(F)c1ccccc1-c1nc(Nc2ccncc2)c2ccccc2n1`, the Potency was 10 µM (active) in experiment [1]; above 46 µM in experiment [4]; above 46 µM in [5]; 0.631 µM (active) in [7]; 2 µM (active) in [9]. In addition, the activity change, negative = inhibition in [2] was -8.21% [at 7.69 µM]. Besides, in experiment [3], the activity, negative = inhibition is -14.6% [at 7.69 µM]. Besides, the Potency result in experiment [6], in experiment [8] and in [10] was “inactive” in each case.
Take `CCOc1ccc2c(ccc(/C=C\c3cc(C)c4cccnc4c3O)[n+]2C)c1`: in experiment [11], the activity change, negative = inhibition was -9.14% [at 7.69 µM]. The Potency in experiment [4] was above 46 µM; in [5], above 9.22 µM. In [12], the Potency entry was “inactive”.
Turning to `CCCCCCCCCCCCCCCCCC(=O)O[C@H](CC(=O)O)C[N+](C)(C)C`, the Potency result in [1], in experiment [6], in experiment [12], in [14], in experiment [15] and in [16] was “inactive” throughout. Moreover, the activity, negative = inhibition in experiment [3] is -28.3% [at 38 µM]. Further, the Potency in experiment [4] and in experiment [5] was above 46 µM throughout. Also, the result in [13], in [17], in experiment [18] and in experiment [19] was inactive.
For the compound `COc1cccc2c1C(=O)c1c(O)c3c(c(O)c1C2=O)C[C@](O)(C(=O)CO)C[C@H]3O[C@@H]1C[C@H](N)[C@H](O)[C@H](C)O1`, the Potency result in [1] and in [12] was “inactive” throughout. The activity, negative = inhibition in experiment [3] was 92.4% [activator] (active). In addition, the Potency in experiment [4] and in experiment [5] was above 20.6 µM throughout.
